# An excerpt weighted towards active compounds, which were near 2.9% of everything screened.
# PI5P4K alpha inh – inhibitors of human PI5P4K alpha; PI5P4Kalpha enzyme, ADP-Glo luminescence, 60 min; stronger effect = lower value; max response, %; 330,000 tested, 1.2% active; AID 652105; active means max response of -50% or lower; inconclusive means between -30% and -50%; inactive means -30% or higher; further: value at the top dose of about 77 µM; on the % scale 0 is the no-effect control and ±100 the full control effect
# Target sequence (P48426 whole entry, looked up): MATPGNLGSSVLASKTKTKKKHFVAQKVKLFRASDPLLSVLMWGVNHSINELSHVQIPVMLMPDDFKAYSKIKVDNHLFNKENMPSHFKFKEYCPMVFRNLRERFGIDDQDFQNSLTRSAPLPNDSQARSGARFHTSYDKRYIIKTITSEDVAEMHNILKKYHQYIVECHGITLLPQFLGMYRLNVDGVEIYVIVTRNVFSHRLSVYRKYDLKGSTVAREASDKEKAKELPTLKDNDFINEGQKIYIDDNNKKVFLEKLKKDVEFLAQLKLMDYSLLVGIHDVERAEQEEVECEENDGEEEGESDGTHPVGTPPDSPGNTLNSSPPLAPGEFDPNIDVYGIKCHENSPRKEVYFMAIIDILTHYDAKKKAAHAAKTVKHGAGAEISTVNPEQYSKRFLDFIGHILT
#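 Enzyme plus substrate dispensed, test compounds pinned in, then ATP (5 microM final) added. After 60 min at RT, ADP-Glo reagent 1 for 45 min and reagent 2 for 30 min preceded luminescence imaging.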
# POLI inh – DNA polymerase iota (human) inhibition | Potency, µM (series often up to 115 µM), without a hit: at the highest dose activity, negative = inhibition, most hits filed as inhibitors | Q9UNA4 | Pol iota fluorescent replication assay, 10 min | 390,000 tested, 1% active; further: potency means the concentration at half of the fitted maximal effect
#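 Pol iota at 10 nM preincubated 15 min with compounds at room temperature; reaction started with fluorescent substrate, 50 nM final. Fluorescence read kinetically at 0 and 10 min; buffer-only wells as negative control.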
# Pol kappa inh – DNA polymerase kappa (human) inhibition. Potency, µM (doses to about 107 µM), inactives show top-dose activity, negative = inhibition, hits mostly inhibitors. purified Pol kappa, fluorescent DNA synthesis assay, 10 min. AID 588579. 400,000 tested, 0.53% active; further: potency means the concentration at half of the fitted maximal effect; on the % scale 0 is the no-effect control and ±100 the full control effect
#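 Kinetic fluorescence readout at 0 and 10 min followed reaction start with substrate at 50 nM final. Beforehand, enzyme (10 nM Pol kappa) stood 15 min with compound at room temperature; buffer-only wells were negative controls.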
# POLB inh – blocks human DNA polymerase beta activity; 340,000 tested, 1.3% active; P06746; Potency, µM (highest dose often 114 µM), inactives show at the highest dose activity change, negative = inhibition, actives largely listed as inhibitors; Pol beta primer extension/strand displacement, fluorescence kinetic; AID 485314; further: potency means the concentration at half of the fitted maximal effect; on the % scale 0 is the no-effect control and ±100 the full control effect
#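 10 nM enzyme + cpd, 15 min RT; start with substrate 50 nM final; read 0 min and after 10 min RT. Corrected, normalized data; 4-parameter Hill curve fit.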
# Pol eta inh – DNA polymerase eta (human) inhibition; 390,000 tested, 1.2% active; recombinant Pol eta, fluorescent DNA replication assay; Potency, µM (top dose mostly 114 µM), without a hit: at the top dose activity change, negative = inhibition, most hits filed as inhibitors; AID 588591; further: potency means the concentration at half of the fitted maximal effect; on the % scale 0 is the no-effect control and ±100 the full control effect
#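 Fluorescent replication assay: 50 nM final substrate added after a 15 min room-temperature compound preincubation with 10 nM enzyme. Signal taken at 0 min and again at 10 min.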
# 12-LOX inh – ALOX12 (human) lipoxygenase inhibition. P18054. purified 12hLO, xylenol orange hydroperoxide absorbance. Potency, µM (doses to about 108 µM), inactives show at the highest dose activity change, negative = inhibition, most hits filed as inhibitors. 580,000 tested, 1.1% active; further: potency means the concentration at half of the fitted maximal effect; on the % scale 0 is the no-effect control and ±100 the full control effect
#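 Hydroperoxide product was detected by ferrous iron/xylenol orange as the 573 to 405 nm absorbance ratio. Arachidonic acid at 40 uM (final) was turned over for 30 min at room temperature by 150 nM human 12hLO, pH 7.0 Hepes buffer, after 15 min compound preincubation.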
# An asterisk follows results filed as active; ? = inconclusive; . = not tested or not shown; ! = a repeat was not active; [ ] = remark or other dose. Unless noted, the call rests on the fitted dose curve; in most records, active means well fitted inhibition curve with a large enough effect; inconclusive means small, poorly fitted or top-dose-only effect, or another doubt; inactive means no such curve, though single readings can be large or run the other way.
SMILES,PI5P4K alpha inh,POLI inh,Pol kappa inh,POLB inh,Pol eta inh,12-LOX inh
COc1cc(C(=O)Nc2nc(OC)c(-c3ccccc3)c(OC)n2)cc(OC)c1OC,.,?,7%[60.1 µM],45µM*,-22%,7%
Cc1sc(/N=C/c2c[nH]c3ccccc23)c(C#N)c1C,.,.,.,.,.,20µM*
COc1cc(/C=C(/C#N)C(=O)c2c(Cl)cccc2Cl)cc(OC)c1OC,.,.,.,.,.,0.5µM*
COC(=O)c1ccc(NC(=O)CCc2nnc3ccc(NCc4ccco4)nn23)cc1,?,35µM*,?,?,?,2%
Cc1nn(-c2ccccc2)c(Cl)c1/C=C1\SC(=S)NC1=O,.,-22%,-2%,7%,?,25µM*
Cc1ccc(NCc2c(C#N)c3ccccc3n2C)cc1,.,.,.,.,.,-1%
NC(=O)NC(=O)COC(=O)c1cc(-c2ccco2)nc2ccccc12,.,.,.,.,.,14µM*
Cc1ccc(OCC(=O)Nc2cccc3cccnc23)cc1C,.,.,.,.,.,3%
CCCc1nc2ccc(C(=O)OC)cn2c1Cc1ccc(C)cc1,-4,.,.,.,.,10µM*
Cc1cc(=O)oc2cc(OCc3ccc(C(=O)OCC(=O)NC(=O)NC(C)(C)C)cc3)ccc12,.,.,.,.,.,0%
CC(NC(=O)COc1ccc(F)cc1F)c1ccccc1-n1cccn1 (centres undefined),.,.,.,.,.,6%
O=C(N/N=C/c1cccc(O)c1)c1ccccc1O,1,25%,15%,-1%,25%,43%
CCC(=O)N1N=C(c2ccc(Cl)cc2)CC1c1ccco1 (centres undefined),0,2%,1%,1%,-7%,0%
COc1cc(/C=C2\CC/C(=C\c3ccc(OCCO)c(OC)c3)C2=O)ccc1OCCO,1,7.1µM*,-36%,2.5µM*,?,-21%
O=[N+]([O-])c1cnc(Sc2ccncn2)c([N+](=O)[O-])c1,-74*,.,.,.,-15%,?
Cc1ccc(CN2CCc3oc(C)c(C(=O)NCCN4CCN(C)CC4)c3C2)cc1,.,.,.,.,.,4%
Cc1ccc(-n2c(-c3ccccc3)cc(C=Nc3ccc(C)c(C)c3)c2-c2ccccc2)cc1,.,.,.,.,.,20µM*
CN(C(=O)CSc1nnc(-c2ccccc2)o1)C1(c2ccccc2Cl)CCCCC1=O (centres undefined),.,.,.,.,.,-3%
Cc1ccc(S(=O)(=O)NC[C@H]2O[C@@H](CO)[C@@H](O)[C@H]2N2CCN(c3ncccn3)CC2)cc1,.,.,.,.,.,16µM*
COc1ccc(/C=N/Nc2nc(=O)[nH]nc2C)cc1[N+](=O)[O-],6,38%,-16%,-7%,-2%,-5%
O=C(O)c1ccc(NC(=S)NC(=O)c2ccc(-c3ccc(Br)cc3)o2)cc1,?,132%,-5%,2%,?,18µM*
COc1ccccc1-c1cnc(Nc2ccc(CN3CCN(C)CC3)cc2)c2c1CCO2,.,.,.,.,.,-27%[176 µM]
COc1cccc(C(=O)N2CCCC(Cc3noc(-c4ccncc4)n3)C2)c1 (centres undefined),.,.,.,.,.,14%
CC(C)CNc1oc(-c2ccccc2F)nc1C#N,.,.,.,.,.,-3%
COc1ccc(-c2cc(-c3ccccc3)nc(SC(C)C(=O)O)c2C#N)cc1 (centres undefined),?,40µM*,-2%,0%,-24%,-23%
SMILES,PI5P4K alpha inh,POLI inh,Pol kappa inh,POLB inh,Pol eta inh,12-LOX inh
CCc1ccc(-n2c(SCC(=O)N3CCC(C(=O)O)CC3)nnc2-c2ccncc2)cc1,-17,62%,-10%,2%,5%,-9%
COc1cc(OC)c2c(-c3ccccc3)cc(=O)oc2c1C(CC(=O)N1CCCC1)c1ccc2c(c1)OCO2 (centres undefined),-9,79µM*,?,50µM*,2%,50µM*
N#C/C(=C\c1cccc(O)c1)C(=O)Nc1ccc2c(c1)OCCO2,-11,79µM*,0%,-6%,-5%,-13%
S=C(NCc1ccco1)N/N=C/c1ccc(Cl)cc1,14,-2%,-10%,-28%,-7%,45µM*
O=C1/C(=C/c2cccnc2)SC(=S)N1C1CCS(=O)(=O)C1 (centres undefined),6,17%,-2%,-1%,-3%,19%
N#Cc1c(-c2ccccc2)cc(-c2ccccc2)nc1SCC(=O)NCC(=O)O,2,6%,-5%,50µM*,-9%,-14%
O=C(Nc1nccs1)c1cc(-c2ccccn2)nc2c(Cl)cccc12,-22,25µM*,-34%,?,?,0%
O=C(Cc1cccs1)Nc1ccccc1,2,6%,-1%,70%,-18%,0%
Cc1ccc(S(=O)(=O)NC(=O)NN2CCCCCC2)cc1,5,-12%,-2%[60.1 µM],-1%,-8%,?
CC(=O)Nc1ccc(NC(=O)c2nc3ccccc3nc2N2CCCCC2)cc1,.,.,.,.,.,1%
COc1cccc2cc(/C(C)=N/Nc3nc(-c4cc(C)ccc4C)cs3)c(=O)oc12,.,-15%,-8%,40µM*,50µM*,?
CC(Oc1ccc2ccccc2c1)C(=O)NNC(=O)Nc1ccccc1F (centres undefined),1,15%,-18%,?,-3%,0%
Cc1ccc(NS(=O)(=O)c2ccc(Cl)c(NC(=S)NC(=O)C3CCCCC3)c2)cc1Cl,-9,-4%,-23%,2%,-16%,13µM*
COc1ccc(-c2cc(C(=O)OCC(=O)c3ccc(C)cc3)c3cccc(Cl)c3n2)cc1,.,-4%,-8%,42%,1%,?
O=C(Cc1cccs1)NCC1CCCO1 (centres undefined),.,?,-29%,13µM*,?,17%
O=C(CN1C(=O)c2ccccc2S1(=O)=O)NCCSCc1ccccc1Cl,-3,0%,-14%,-1%,1%,?
CC1CCC(C(C)C)C2=C1C(C#N)(C#N)C(C#N)(C#N)C(c1ccccc1)N2 (centres undefined),-9,?,-6%,-1%,-13%,40µM*
COc1ccc(C(=O)c2oc3ccc(NC(=O)C(C)C)cc3c2C)cc1,.,.,.,.,.,1%
CCN(CC)CCCNC(=O)c1cc(Nc2ccc(OC)cc2)nc2ccccc12,2,35%,-5%,2%,-11%,26%
COc1ccc(Cl)cc1NC(=O)CSc1nc2c(c(=O)n1CCc1ccccc1)SCC2,.,.,.,.,.,10%
Cc1cccc(CNc2ccnc(-c3ccoc3)n2)c1,.,.,-19%[60.1 µM],.,.,20µM*
CCOc1ccc(-c2csc(-c3c(C)c(C)nn(C)c3=O)n2)cc1,.,.,.,.,.,-10%
O=C(N/N=C/c1ccc(OC(=O)c2cccs2)cc1)c1ccc(F)cc1,-1,9%,-17%,18µM*,?,0%
CSc1ncc2c(=O)n(CC(=O)Nc3ccccc3F)cnc2n1,.,.,.,.,.,13%
CNNCc1ccc(C(=O)NC(C)C)cc1,2,-18%,-13%,.,-9%,12µM*!
S=c1[nH]nc(Nc2ccc(Cl)cc2)s1,-73*,?,1%,?,-3%,?
O=C(O)COc1ccc(C=C2SC(=S)N(c3ccccc3)C2=O)cc1,-19,?,-4%,.,?,-24%

# High-throughput results as filed in PubChem BioAssay.
